Records with an inconclusive call do not appear. Calls of active or inactive are those of the source. The calls were made as follows: active = hit-call score of the fitted dose curve at least 0.9, where 1 is the maximum; inconclusive = response in the unintended direction; inactive = score below 0.9.
biological target: chimpanzee Androgen Receptor (AR), AR (gene 747460) (UniProt O97775); assay: NVS_NR_cAR: NovaScreen (NVS) Nuclear Receptor Binding Assay for chimpanzee Androgen Receptor (AR) (AID 2283346)
Sequence (O97775 whole entry, looked up): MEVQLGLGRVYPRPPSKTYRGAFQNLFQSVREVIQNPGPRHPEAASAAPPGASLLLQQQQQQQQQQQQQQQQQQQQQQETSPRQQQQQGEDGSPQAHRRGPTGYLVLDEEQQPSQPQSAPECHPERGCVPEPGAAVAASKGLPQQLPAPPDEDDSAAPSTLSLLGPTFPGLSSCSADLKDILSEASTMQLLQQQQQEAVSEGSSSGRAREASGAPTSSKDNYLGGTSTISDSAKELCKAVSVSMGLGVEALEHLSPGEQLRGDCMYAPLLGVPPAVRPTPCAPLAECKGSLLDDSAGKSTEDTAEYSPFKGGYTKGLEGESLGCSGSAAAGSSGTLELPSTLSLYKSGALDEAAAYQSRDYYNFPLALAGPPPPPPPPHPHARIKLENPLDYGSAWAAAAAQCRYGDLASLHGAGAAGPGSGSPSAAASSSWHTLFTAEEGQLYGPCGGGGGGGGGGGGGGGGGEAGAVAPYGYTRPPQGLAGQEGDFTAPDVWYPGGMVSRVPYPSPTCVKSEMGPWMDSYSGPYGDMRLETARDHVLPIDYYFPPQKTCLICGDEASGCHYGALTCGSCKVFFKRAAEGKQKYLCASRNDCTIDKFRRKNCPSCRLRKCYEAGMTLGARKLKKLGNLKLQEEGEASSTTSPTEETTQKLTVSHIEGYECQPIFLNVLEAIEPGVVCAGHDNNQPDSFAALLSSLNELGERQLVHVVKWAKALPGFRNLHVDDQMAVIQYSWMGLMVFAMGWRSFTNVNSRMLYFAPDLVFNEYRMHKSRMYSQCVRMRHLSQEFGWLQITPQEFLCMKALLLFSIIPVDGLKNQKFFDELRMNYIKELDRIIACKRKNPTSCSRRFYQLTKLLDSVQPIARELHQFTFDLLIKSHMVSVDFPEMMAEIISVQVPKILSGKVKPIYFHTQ
Method in brief: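 Cell-free radioligand displacement using receptor protein extracted from Sf9/Sf21 cells; bound radioligand measured by scintillation counting 72 hours after chemical dosing. Loss of signal versus DMSO baseline indicates binding; primary screen single-concentration in duplicate at 25 uM, actives followed in concentration series.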

Q: `CCN=C1C=CC(=C(c2ccc(N(CC)CC)cc2)c2ccc(N(CC)CC)cc2)c2ccccc21` was tested. Which AC50 did it give?
A: 3.61 µM (active)

Q: `C#CC(O)CCC` (stereo not given) was tested. Which outcome did it give?
A: inactive

Q: For `CC(=O)CCC(C)C`, which outcome is on record?
A: inactive

Q: With `CCCCCCCC/C=C\CCCCCCCC(=O)OCC(O)CO` (stereo not given) as the molecule, how does the outcome read?
A: inactive

Q: With `O=C1c2c(O)ccc(Nc3ccc(CCO)cc3)c2C(=O)c2c([N+](=O)[O-])ccc(O)c21` as the molecule, how does the outcome read?
A: inactive

Reference: PubChem BioAssay (EPA / NIEHS)
